For one assay, the target named is TRIM23. Kind of assay: pooled miR-30 sensor sort-seq; sequence = guide strand. Particulars: shRNA.
Take AACTTCTGTAAACTGCTGCTGC: the sensor-assay potency score (higher = more potent) came to 0.168.

Sequence TAAGCTCGAATACATGACCGGG returned a sensor-assay potency score (higher = more potent) of -0.886.

TATGCACACAAACTACACCTGT yielded a sensor-assay potency score (higher = more potent) of -0.275.

In the case of TTAATTTGTGTTTTCCACCTAC, the sensor-assay potency score (higher = more potent) was 0.335.

ATCAACAACACTTAGAGCCATT yielded a sensor-assay potency score (higher = more potent) of -1.25.

TTCTTCTGCAGCTCCATACTGA had a sensor-assay potency score (higher = more potent) of -0.628.

The target in the next assay is TRIM25. Described as above. Particulars: shRNA.
TTGTTGTAGCTGCTCCACCTTT showed a sensor-assay potency score (higher = more potent) of -0.889.

Sequence TATAGCACTCTGACAGAGCCAC returned a sensor-assay potency score (higher = more potent) of -0.415.

In turn, TAAATCCACTAACTGTTCCGGG came in with a sensor-assay potency score (higher = more potent) of -0.339.

TTTAATGTAATACTCCAGGAGC had a sensor-assay potency score (higher = more potent) of -0.733.

On to TTTCCGTGTATTCTTGTTGTAG, for which the sensor-assay potency score (higher = more potent) was -0.308.

TAAATGGTGTCAAACTTGCTGT displayed a sensor-assay potency score (higher = more potent) of -0.555.

On to TTGAGTTCGGATGTGAGCTGGT, for which the sensor-assay potency score (higher = more potent) turned out to be 0.643.

In turn, TTTATCTTCCTTGTCGAGGTGG showed a sensor-assay potency score (higher = more potent) of 0.408.

Sequence TTGAGGTCTATGGTGCTCTGGT registered a sensor-assay potency score (higher = more potent) of -0.448.

Consider TTGAGAGATGTTGAGTTCGGAT, for which the sensor-assay potency score (higher = more potent) was -0.803.

The sequence TTGTGCTGGGAACATTTGCGGC returned a sensor-assay potency score (higher = more potent) of -1.66.

TTGTTTTAAATCCACTAACTGT registered a sensor-assay potency score (higher = more potent) of -0.521.

The target of the next assay is TRIM2. Described as above. Particulars: shRNA.
The sequence TTTCCAGTGCTGTACATGCTTG returned a sensor-assay potency score (higher = more potent) of -1.12.

In the case of TTGTCTTAAATTTCCCATCGGA, the sensor-assay potency score (higher = more potent) stood at 0.291.

As for TAAAATTCCATCACATTCCCAT, the sensor-assay potency score (higher = more potent) came out at 0.363.

In turn, ATCACTTTCAGCTTAAACGGGC had a sensor-assay potency score (higher = more potent) of -0.591.

Sequence TTGAATCCACTGCTACACCTGT yielded a sensor-assay potency score (higher = more potent) of -0.182.

The sequence TATTGCTATTTACAGCTGCAAA gave a sensor-assay potency score (higher = more potent) of -1.54.

Turning to TTCCATTTGTAGATGCAGCTAC, the sensor-assay potency score (higher = more potent) is 0.668.

On to TTCCATTTGAATCCACTGCTAC, for which the sensor-assay potency score (higher = more potent) is -0.305.

On to TAGAGTCTCAGAGACAGGGTAA, for which the sensor-assay potency score (higher = more potent) is -0.389.

For TTTCATTGTAGACTAAAGCATC, the sensor-assay potency score (higher = more potent) is -0.921.

On to TTTTTGTCTTAAATTTCCCATC, for which the sensor-assay potency score (higher = more potent) is -1.5.

For TTAATTGAAAGTTTCATTGTAG, the sensor-assay potency score (higher = more potent) is 0.799.

In a further assay the target is TRIM38. The description is as above. As to conditions: shRNA.
TTTCCATTTAGTTATTCGCATT returned a sensor-assay potency score (higher = more potent) of -1.66.

Take TCTGTCTTCAAGTTGCTTCAGT: the sensor-assay potency score (higher = more potent) amounted to 0.253.

Sequence TACGTCTTCAACAAGAGCTGTG yielded a sensor-assay potency score (higher = more potent) of -0.0393.

TTAGTTATTCGCATTGCTGTGG: the sensor-assay potency score (higher = more potent) came to 0.226.

For TAAACCTGGAAATAGGGCCGGA, the sensor-assay potency score (higher = more potent) is -0.714.

Take TTAACATTTTCTTCACATCGAA: the sensor-assay potency score (higher = more potent) was -0.794.

Consider TAACATTTTCTTCACATCGAAG, for which the sensor-assay potency score (higher = more potent) is -1.18.

In the case of TTTTGTCACAGCTTTCTGGAGC, the sensor-assay potency score (higher = more potent) is -0.543.

Sequence TTTCTTTTTGCACAGCCTGAGG gave a sensor-assay potency score (higher = more potent) of -1.54.

On to TTCTTGATCCGTCTCTTTGAGG, for which the sensor-assay potency score (higher = more potent) was -1.24.
Further: reference of the scale not given here.
